Source: PubChem BioAssay (EPA / NIEHS)
Where “and” joins values, the source holds several entries; their conditions need not be identical. Equal entries are not always repeated. Where a structure was tested more than once in an assay, its records may differ in their call. Calls of active or inactive are those of the source. How the source made its calls: active means hit-call score of the fitted dose curve at least 0.9, where 1 is the maximum; inactive means score below 0.9.

Tests used:
[1] = read-out: Vascular cell adhesion molecule 1 (VCAM1), VCAM1 (gene 7412); experiment: BSK_IMphg_VCAM1: BioMAP Diversity Plus: IMphg Assay for Vascular cell adhesion molecule 1 (VCAM1) Biomarker Activity (AID 2284286); settings: primary human endothelial cells with macrophages
Summary of the method: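 ELISA read-out of VCAM-1 on venular endothelial cell/macrophage co-cultures at 24 h post-treatment, with DMSO as baseline and positive-direction fitting. Parallel sulforhodamine B total-protein staining (560 nm) served as the overt cytotoxicity measure.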

[2] = read-out: Intercellular Adhesion Molecule 1 (ICAM1), ICAM1 (gene 3383); experiment: BSK_hDFCGF_ICAM1: BioMAP Diversity Plus: hDFCGF Assay for Intercellular Adhesion Molecule 1 (ICAM1) Biomarker Activity (AID 2284287); settings: primary human foreskin fibroblasts
Summary of the method: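 ICAM-1 ELISA readout 24 h after dosing, DMSO as baseline, in human dermal foreskin fibroblast cultures. Cytotoxicity checked in parallel wells by SRB staining (0.1% SRB, 10% TCA fixation, 560 nm).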

CD40, CD40 (gene 958) = experiment: BSK_IMphg_CD40: BioMAP Diversity Plus: IMphg Assay for CD40 Biomarker Activity (AID 2284288); settings: primary human endothelial cells with macrophages
Summary of the method: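 ELISA read-out of cell-surface CD40 at 24 h in human venular endothelial cell/macrophage co-cultures. Activity fitted in the positive direction against DMSO; parallel SRB staining (560 nm) gauges overt cytotoxicity.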

[3] = read-out: TIMP metallopeptidase inhibitor 2 (TIMP2), TIMP2 (gene 7077); experiment: BSK_hDFCGF_TIMP2: BioMAP Diversity Plus: hDFCGF Assay for TIMP metallopeptidase inhibitor 2 (TIMP2) Biomarker Activity (AID 2284289); settings: primary human foreskin fibroblasts
Summary of the method: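 Primary human foreskin fibroblasts in the hDFCGF system, dosed for 24 h; TIMP-2 level measured by ELISA, fitted in the positive direction against DMSO; cytotoxicity checked in parallel by sulforhodamine B total protein staining.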

[4] = read-out: Interleukin-1 alpha (IL1a), IL1A (gene 3552); experiment: BSK_IMphg_IL1a: BioMAP Diversity Plus: IMphg Assay for Interleukin-1 alpha (IL1a) Biomarker Activity (AID 2284290); settings: primary human endothelial cells with macrophages
Summary of the method: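 IL-1α is quantified by ELISA at 24 h in the endothelial/macrophage IMphg co-culture, with gain of signal fitted relative to DMSO. Parallel SRB total-protein staining flags overt toxicity.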

[5] = read-out: E-selectin (Homo sapiens) (UniProt P16581); experiment: BSK_IMphg_ESelectin: BioMAP Diversity Plus: IMphg Assay for Eselectin Biomarker Activity (AID 2284291); settings: primary human endothelial cells with macrophages
Summary of the method: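 Analysed against DMSO baseline in the positive fitting direction, this endpoint is an ELISA read of E-selectin. It comes from human venular endothelial cells co-cultured with macrophages, sampled 24 h post-dose.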

[6] = BSK_IMphg_SRB: Viability Assessment in the BioMAP Diversity Plus: IMphg Assay (AID 2284292); settings: primary human endothelial cells with macrophages;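 further: measured one day after compound addition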
Summary of the method: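 SRB viability endpoint: cultures of human endothelial cells plus macrophages fixed with 10% TCA, stained with 0.1% SRB, read at 560 nm 24 h post-dosing. Only gain-of-signal fitted, relative to DMSO.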

[7] = read-out: Macrophage colony-stimulating factor (MCSF), CSF1 (gene 1435); experiment: BSK_IMphg_MCSF: BioMAP Diversity Plus: IMphg Assay for Macrophage colony-stimulating factor (MCSF) Biomarker Activity (AID 2284293); settings: primary human endothelial cells with macrophages
Summary of the method: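 M-CSF was measured by ELISA in human venular endothelial cell/macrophage co-cultures dosed for 24 hours. Sulforhodamine B staining of parallel cultures assessed cytotoxicity; data fitted against DMSO baseline.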

[8] = BSK_IMphg_SRB.Mphg: Macrophage Viability Assessment in the BioMAP Diversity Plus: IMphg Assay (AID 2284295); settings: primary human endothelial cells with macrophages
Summary of the method: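 Cytotoxicity read-out: parallel cultures fixed with 10% TCA, stained with 0.1% sulforhodamine B, read at 560 nm. System combines venular endothelium and macrophages; sampled 24 h post-dosing, fitted positively relative to DMSO control.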

[9] = read-out: Thrombomodulin, THBD (gene 7056); experiment: BSK_LPS_Thrombomodulin: BioMAP Diversity Plus: LPS Assay for Thrombomodulin Biomarker Activity (AID 2284296); settings: primary human HUVEC with PBMC
Summary of the method: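 Thrombomodulin on the surface of LPS-activated endothelial/PBMC co-cultures was quantified by ELISA at 24 hours post-dosing, with DMSO as baseline. Parallel SRB total-protein staining flagged overt cytotoxicity.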

Measured: AC50

Chain of E-selectin (Homo sapiens) (P16581 whole entry, looked up): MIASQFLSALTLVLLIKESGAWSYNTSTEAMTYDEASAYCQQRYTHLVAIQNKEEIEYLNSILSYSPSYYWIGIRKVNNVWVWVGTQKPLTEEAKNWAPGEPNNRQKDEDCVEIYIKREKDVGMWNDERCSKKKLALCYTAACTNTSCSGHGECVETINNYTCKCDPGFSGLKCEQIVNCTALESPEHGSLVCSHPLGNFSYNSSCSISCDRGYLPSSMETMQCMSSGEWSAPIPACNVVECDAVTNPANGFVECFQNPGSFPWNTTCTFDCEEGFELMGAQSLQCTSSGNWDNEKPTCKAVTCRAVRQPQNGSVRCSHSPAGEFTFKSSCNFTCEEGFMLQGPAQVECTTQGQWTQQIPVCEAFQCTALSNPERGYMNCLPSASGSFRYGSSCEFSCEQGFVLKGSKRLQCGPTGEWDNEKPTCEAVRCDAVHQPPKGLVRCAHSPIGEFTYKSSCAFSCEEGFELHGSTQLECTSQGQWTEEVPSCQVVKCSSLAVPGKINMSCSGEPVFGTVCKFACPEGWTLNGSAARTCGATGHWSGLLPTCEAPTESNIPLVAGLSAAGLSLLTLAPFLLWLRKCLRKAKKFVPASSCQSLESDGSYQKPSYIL

O=C(Cl)C(F)(F)C(F)(F)C(F)(F)C(=O)Cl
inactive: all assays above

NCC(F)(F)C(F)(F)C(F)(F)C(F)(F)F
inactive: all assays above

FC(F)(F)COC(OCC(F)(F)F)OCC(F)(F)F
inactive: all assays above

FC(F)C(F)(F)COCC1CO1 (stereo unspecified)
inactive: all assays above

FC(F)=C(F)C(F)(F)C(F)(F)C(F)(F)C(F)(F)C(F)(F)C(F)(F)F
inactive: all assays above

O=S(=O)(O)CCC(F)(F)C(F)(F)C(F)(F)C(F)(F)C(F)(F)C(F)(F)F
active: [9] 227 nM
inactive: [1] | [2] | CD40, CD40 (gene 958) | [3] | [4] | [5] | [6] | [7] | [8] | [9]

C[Si](C)(C)C(F)(F)C(F)(F)C(F)(F)F
inactive: all assays above

OCCC(F)(F)C(F)(F)C(F)(F)C(F)(F)F
inactive: all assays above

OC(O)(C(F)C(O)(O)C(F)(F)F)C(F)(F)F
active: [3] 7.41 µM and 22.4 µM
inactive: all other assays above

FC(F)(F)C(F)(F)C(F)(F)C(F)(F)C(F)(F)C(F)(F)I
inactive: all assays above
